Sampled rows, rich in hits. Any-hit rate of the full collection: about 17%.
TGFb inhibitor = qHTS for Inhibitors of TGF-b; hit rate 1.2% among 410,000; HepG2 CAGA-GFP TGF-b/SMAD3 reporter, GFP fluorescence, 18 h; TGF-beta stimulated, 500 pg/mL final; Potency, µM (top dose mostly 46.1 µM), usual class: inhibitors; also: nearly all actives have a fitted effect of over 65% in size
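HEPG2 CAGA-GFP reporter cells (1000/well, DMEM with 1% FBS) received compounds, then recombinant TGF-beta at 500 pg/mL final for 18 hours at 37 degrees C. Per-cell GFP summed per well was normalised to unstimulated and stimulated DMSO controls before curve fitting.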
TDP1 cell CPT = qHTS for Inhibitors of human tyrosyl-DNA phosphodiesterase 1 (TDP1): qHTS in cells in presence of CPT; chicken DT40 Tdp1-/-;hTDP1 cells + 20 nM CPT, ATP luminescence, 48 h; Potency, µM (top dose mostly 46.2 µM), hits mostly inhibitors; hit rate 12% among 420,000; also: nearly all actives have a fitted effect of over 55% in size
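Cell growth measured by CellTiter-Glo luminescence after a minimum 48 h, 37 C compound exposure with 20 nM CPT in Tdp1-knockout DT40 cells stably expressing hTDP1, seeded 400/well; qHTS titration format.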
TDP1 cell noCPT = qHTS for Inhibitors of human tyrosyl-DNA phosphodiesterase 1 (TDP1): qHTS in cells in absence of CPT | Potency, µM (highest dose often 46.2 µM), usual class: inhibitors | AID 686978, 2013 | DT40 Tdp1-/- hTDP1 cells, no CPT, ATP luminescence, 48 h | hit rate 15% among 420,000; also: nearly all actives have a fitted effect of over 55% in size
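Camptothecin absent (DMSO only). Human TDP1-complemented DT40 knockout cells, 400 cells/well, 37 °C for minimum 48 hr; ATP measured via CellTiter-Glo, 30 min dark incubation, luminescence.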
ATXN2 expr inh = Primary qHTS for Inhibitors of ATXN expression | Potency, µM (series often up to 57 µM), hits mostly inhibitors | HEK-293 ATXN2-luciferase reporter, luminescence, 24 h | hit rate 0.72% among 360,000; also: nearly all actives have a fitted effect of over 55% in size
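ATXN2-luciferase reporter cells (luciferase flanked by upstream and downstream ATXN2 gene portions) were treated 24 h at 37 °C with compounds at up to 57 uM. SteadyGlo luminescence gave expression; GF-AFC fluorescence gave viability.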
ATXN viability = Viability Counterscreen for Primary qHTS for Inhibitors of ATXN expression; S2 cells (HEK-293 line with an ATXN2-luciferase reporter) viability, CellTiter-Fluor protease fluorescence, 24 h; Potency, µM (highest dose often 56.7 µM), usual class: cytotoxic; hit rate 0.49% among 400,000; also: nearly all actives have a fitted effect of over 40% in size
HepG2 viability = qHTS for Inhibitors of TGF-b: Cytotox Counterscreen | hit rate 0.76% among 410,000 | Potency, µM (top dose mostly 46.1 µM), usual class: cytotoxic | HepG2 CAGA-GFP viability, ATP luminescence, 18 h | AID 588856, 2011
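HepG2 CAGA-GFP cells (1000/well, DMEM with 1% FBS) received compound, then TGF-beta at 500 pg/mL final, and were incubated 18 hours at 37 degrees C. Viability was read by CellTiter-Glo luminescence. Media-only wells were set as complete cell-killing and DMSO as no toxicity.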
A number is an active result; i = inactive; ? = inconclusive; nt = no result given; [ ] = another dose, or the depositor's remark. Calls follow the shape of the dose curve; as a rule, active = well fitted curve in the direction sought with a large enough effect; inconclusive = small, poorly fitted or top-dose-only effect, or another doubt; inactive = no such curve, though single readings can be large; an effect the other way counts as inactive or inconclusive.

SMILES	TGFb inhibitor	TDP1 cell CPT	TDP1 cell noCPT	ATXN2 expr inh	ATXN viability	HepG2 viability
Cc1nc(N/N=C/c2cccc([N+](=O)[O-])c2)cc(N2CCCCC2)n1	i	?	13µM	nt	nt	i
CCCCN1C[C@H](c2ccc(OC)cc2)[C@@H](CC(=O)Nc2ccc(Br)cc2)C1=O	i	?	?	i	i	i
CCn1nc(C)c(NC(=O)CCCSc2nc(-c3ccco3)cc(C(F)(F)F)n2)c1C	i	18µM	15µM	i	i	i
Cc1ccccc1CN(c1ccc(C(=O)N2CCc3ccccc3C2)cc1)S(C)(=O)=O	i	12µM	15µM	i	i	i
CN(c1ccccc1)S(=O)(=O)c1cccc(NC(=O)CCN2C(=O)C3CCCCC3C2=O)c1 (centres undefined)	?	i	i	i	i	i
O=C1NC(Cc2ccc(O)cc2)c2nc3ccc(Br)cc3c(=O)n2-c2cc3ccccc3cc21 (centres undefined)	13µM	12µM	9.2µM	?	?	i
CC(=O)c1ccc(-c2c(C)cc3oc(=O)cc(-c4ccccc4)c3c2C)cc1	i	18µM	23µM	i	?	i
CCOC(=O)c1cncc(NC(=O)c2ccccc2)c1	?	i	i	i	i	i
CCCCn1c(CN2CCN(c3cccc(Cl)c3)CC2)nc2c1c(=O)[nH]c(=O)n2C	?	3.26µM	3.26µM	?	?	i
Cc1cccc(-c2cc3nc4c(c(N5CCCC(O)C5)n3n2)CCC4)c1 (centres undefined)	?	?	25.9µM	i	i	i
Cc1cccc(CCNC(=O)CCc2nc(-c3ccccc3F)no2)c1	i	i	?	i	i	i
COc1ccc(C(=O)CSc2nnc(CNc3nc(-c4ccccc4)cs3)n2C)cc1	i	?	?	i	i	i
COc1ccc(CCC(=O)N2c3ccccc3N=C(c3ccc(C(F)(F)F)cc3)C2C(=O)NC2CCCC2)cc1 (centres undefined)	nt	?	18.4µM	nt	nt	nt
Cc1ccc2c(c1)N(CC(=O)N1CCN(c3ccccc3)CC1)C(=O)C(C)O2 (centres undefined)	i	i	i	i	i	i
CCOC(=O)Cn1c(=O)cc(C)c2cccc(C)c21	i	i	i	i	i	i
CC1CC(C)CN(CCCNC(=O)c2ccc3c(c2)NC(=O)CS3)C1 (centres undefined)	i	i	i	i	i	i
Cn1nnnc1Sc1ncnc2scc(-c3ccccc3Cl)c12	?	nt	nt	20µM	?	i
CC(=O)Nc1ccccc1S(=O)(=O)CC1CC1(Cl)Cl (centres undefined)	i	i	i	i	i	i
CN(C)CCN1C(=O)C(=O)/C(=C(/O)c2ccc(S(=O)(=O)N3CCOCC3)cc2)C1c1ccc(F)cc1 (centres undefined)	i	i	i	i	i	13µM
O=C1c2ccccc2C(=O)c2cc(Cn3cc(-c4cccc(C(F)(F)F)c4)nn3)ccc21	i	?	i	nt	nt	i
CC(O)(CC(=O)CC(=O)c1ccccc1)c1ccccc1 (centres undefined)	i	?	?	i	i	i
O=C(Nc1ccc(F)c(Cl)c1)c1cc(C2CCCCN2C(=O)c2ccc3c(c2)CCO3)on1 (centres undefined)	i	16.4µM	20.6µM	i	i	i
CCN1CCN(C(=O)c2ccc3c(c2)N(Cc2ccccc2)C(=O)c2ccccc2S3(=O)=O)CC1	i	i	i	i	i	i
C=C1C(=O)OC2C1CCC(C)C1C=CC(=O)C12C (centres undefined)	?	3.26µM	2.91µM	?	?	i
CC(C)Cc1nc2cc(NS(=O)(=O)N(C)C)cc(C(=O)N3CCOCC3)c2n1C	nt	i[9.04 µM]	i	nt	i	nt
SMILES	TGFb inhibitor	TDP1 cell CPT	TDP1 cell noCPT	ATXN2 expr inh	ATXN viability	HepG2 viability
Cc1cc(C)c(NC(=O)C(C)n2nc(-c3ccc(C)c(C)c3)ccc2=O)c(C)c1 (centres undefined)	i	?	?	i	?	i
NS(=O)(=O)c1ccc(Nc2nc(-c3cccnc3)cs2)cc1	i	i	?	i	i	i
O[C@@H]1CN(Cc2cccs2)[C@@H](c2ccc(Cl)cc2)C[C@H]1n1cc(C2CC2)nn1	i	?	?	i	?	i
O=C(Nc1ccccc1)c1cc(C2CCCN(C(=O)C/C=C/c3ccccc3)C2)on1 (centres undefined)	i	?	21µM	i	i	i
COc1ccc(-c2nc3ccccc3c(=O)n2CCOc2ccccc2C)cc1	i	?	18.4µM	nt	i	i
COc1cc(=O)n2c(c1C(=O)N(C)Cc1cscn1)CCN(C(=O)c1cccc(C)c1C)CC2	nt	i	i	nt	i	nt
Cc1coc2cc3oc(=O)c(Cc4ccccc4)c(C)c3cc12	i	i	i	i	i	i
Cc1ccc2nc(NCCN)c3ncc(C)n3c2c1	nt	nt	nt	1.93µM	nt	nt
C[C@@H]1CN([C@@H](C)CO)C(=O)Cc2cc(NS(=O)(=O)c3ccccc3)ccc2O[C@H]1CN(C)Cc1ccncc1	?	i	i	i	i	i
Cc1cc(C)nc(NC(=NCCc2c[nH]c3ccccc23)NC(=O)Nc2ccccc2)n1	?	?	18.4µM	i	i	i
CCCNC(=O)c1ccc(N2CCC3(CC2)CC(c2cccc(Br)c2)=NO3)c(NC(=O)c2ccccc2)c1	i	?	23µM	i	i	i
CCCCN(CC)C(=O)C1CCCN(c2ncnc3c2nc2n3CCCCC2)C1 (centres undefined)	i	?	21µM	i	i	i
CCC(=O)N[C@@H]1c2ccccc2C2(CCN(Cc3ccccn3)CC2)[C@H]1OC	nt	i	i	nt	i	nt
CC1=C(C(=O)N(C(C)C)C(C)C)CC(CC(=O)NC2CCCC2)C(=O)N1Cc1ccc(F)cc1 (centres undefined)	i	i	i	i	i	i
O=[N+]([O-])c1ccc(N2CCNCC2)cc1Sc1nc2ccccc2[nH]1	i	?	23.1µM	i	i	i
O=C(NCc1ccccc1)C(c1ccccc1)n1c(=O)c(-c2cc3ccccc3[nH]2)nc2ccccc21 (centres undefined)	nt	?	20.6µM	nt	nt	nt
COc1ccc(OC2(C)CCN(Cc3ccc(-c4ccccc4)o3)C2)cc1 (centres undefined)	?	21µM	?	i	i	i
COc1cccc(/C=C/C(=O)OCC(=O)Nc2cccc(S(=O)(=O)NC3=NCCCCC3)c2)c1	i	i	i	i	i	i
CC(=O)c1ccc(N2CCN(C(=O)C3CCN(S(=O)(=O)c4c(C)noc4/C=C/c4ccccc4F)CC3)CC2)cc1	i	?	10µM	nt	nt	i
O=C1C=C(c2ccc(-c3ccccc3)cc2)C[C@@H](c2ccc3c(c2)OCO3)C1	i	i	i	i	i	i
CCOc1ccc(NC(=O)CC2C(=O)N(c3ccccc3)C(=O)N2CCc2ccc(OC)cc2)cc1 (centres undefined)	i	?	?	i	?	i
Cc1ccc(S(=O)(=O)N2CCCCC2)cc1NC(=O)CNC(C)c1ccc(Cl)c(Cl)c1 (centres undefined)	?	15µM	13µM	?	?	i
O=C(CSc1ncnc2ccccc12)c1ccc2c(c1)OCCO2	i	18.4µM	18.4µM	i	i	i
COCCn1nnnc1C(c1ccc(C)cc1)N1CCN(Cc2ccc3c(c2)OCO3)CC1 (centres undefined)	i	16µM	?	i	i	i
O=C(Nc1ccc([N+](=O)[O-])cc1Cl)c1cccc([N+](=O)[O-])c1	i	i	i	nt	?	i

Screening data as filed in PubChem.
